The sample as a whole holds a higher share of hits than the screen did.
IMPase Li cell: IMPase inhibition in cells with lithium potentiation; AID 1457; Potency, µM (top dose mostly 59.4 µM), without a hit: at the highest dose activity, negative = IMPase inhibition, usual class: inhibitors; CHO-M1 cells, IP1 TR-FRET (IP-One), carbachol + lithium; actives 0.35% (n = 210,000);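 also: IP1 builds up when IMPase is blocked and the TR-FRET signal falls; potency is read from the fitted curve at half-maximal effect; plate controls were basal vehicle for no effect and high inhibitor control for full effect; nearly all actives have a fitted effect of over 50% in size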
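Concentration–response in CHO-M1 cells, lithium-potentiated; 30 min at 37C. IP1 detected by competitive TR-FRET after 10 min lysis at RT. Hill-fitted AC50.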
12-hLO inh: 12-hLO (ALOX12) enzyme inhibition; purified 12-hLO, xylenol orange hydroperoxide absorbance; Potency, µM (series often up to 57.1 µM), without a hit: at the highest dose activity change, negative = inhibition, most hits filed as inhibitors; actives 0.12% (n = 150,000); AID 1452; also: potency is read from the fitted curve at half-maximal effect; nearly all actives have a fitted effect of over 55% in size
Target sequence (P18054 whole entry, looked up): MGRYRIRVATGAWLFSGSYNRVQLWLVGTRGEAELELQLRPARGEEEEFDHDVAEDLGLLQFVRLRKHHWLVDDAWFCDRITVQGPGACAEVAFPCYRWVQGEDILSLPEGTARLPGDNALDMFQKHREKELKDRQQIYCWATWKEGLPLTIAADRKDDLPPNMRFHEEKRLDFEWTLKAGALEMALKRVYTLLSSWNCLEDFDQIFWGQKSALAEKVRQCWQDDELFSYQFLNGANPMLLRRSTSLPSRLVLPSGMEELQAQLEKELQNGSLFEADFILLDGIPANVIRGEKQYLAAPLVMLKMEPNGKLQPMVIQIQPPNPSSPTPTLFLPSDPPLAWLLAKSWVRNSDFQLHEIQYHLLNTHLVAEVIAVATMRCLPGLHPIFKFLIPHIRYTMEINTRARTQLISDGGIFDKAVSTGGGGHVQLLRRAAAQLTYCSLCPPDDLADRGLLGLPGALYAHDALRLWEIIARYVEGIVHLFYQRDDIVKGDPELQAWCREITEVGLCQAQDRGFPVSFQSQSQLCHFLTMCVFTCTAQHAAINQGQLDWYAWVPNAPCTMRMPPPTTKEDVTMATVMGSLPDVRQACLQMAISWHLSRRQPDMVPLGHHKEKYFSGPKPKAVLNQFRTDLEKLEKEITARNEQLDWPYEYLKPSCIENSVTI
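Purified human 12hLO (150 nM final) was preincubated with compounds for 15 min at room temperature in 25 mM Hepes pH 7.0, 0.01% Triton X-100, then reacted with 40 uM arachidonic acid for 30 min. Hydroperoxide was detected with ferrous iron/xylenol orange.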
PNC inhibitor: perinucleolar compartment assembly inhibition; activity change (PNC), negative = inhibition, % at 10 µM; actives 3.1% (n = 140,000); AID 2417; PC3M PTB-GFP, PNC prevalence imaging, 16 h; hits give low values;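 active = readout at or below -70, meaning at least 70% loss of cells showing the perinucleolar compartment, a nuclear body marking cancer cells; inconclusive = readout between -30 and a set limit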;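 also: plate controls were DMSO wells for no effect and camptothecin positive control wells for full effect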
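Compounds are pinned in duplicate onto adhered PC3M cells stably expressing GFP-tagged PTB and incubated 16 h at 37 C. Cells are then fixed, nuclei stained with Hoechst, and PNC-positive cells counted.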
IMPase cell inh: membrane-permeable compound that blocks inositol monophosphatase; P97697; CHO-M1 cells, IP1 accumulation, HTRF TR-FRET ratio; inhibition (IP1 accumulation), % at 46.1 µM; 120,000 tested, under 10 active; AID 901; active = well fitted curve in the direction sought with a large enough effect in the signal ratio, not every such curve was filed as active; inconclusive = small, poorly fitted or top-dose-only effect, or a change in a side signal; inactive = no such curve, though single readings can be large or run the other way; the % refers to the signal ratio;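 also: cells stimulated with carbachol in lithium chloride buffer; plate controls were DMSO basal wells for no effect and reference inhibitor wells for full effect; higher means more IMPase inhibition seen as more IP1 and lower FRET ratio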
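Elevated IP1 in lysates lowers TR-FRET signal (665/620 ratio and 620 channel reported). Cells were CHO-M1, given carbachol (50 uM as added) plus 50mM LiCl, pH 7.4, 30 min, 37C; compounds titrated up to 46 uM; AC50 by Hill equation.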
The depositor's hits bear a star; ? = inconclusive; . = no result shown; [ ] = dose if it differs, or a comment. Unless noted, calls follow the shape of the dose curve; as a rule, active = well fitted curve in the direction sought with a large enough effect; inconclusive = small, poorly fitted or top-dose-only effect, or another doubt; inactive = no such curve, though single readings can be large; an effect the other way counts as inactive or inconclusive. Unless noted, % is scaled to controls: 0 for no effect and ±100 for the full control effect.

SMILES	IMPase Li cell	12-hLO inh	PNC inhibitor	IMPase cell inh
N#C/C(=C\c1ccc(N2CCCCC2)o1)C(=O)Nc1cccc(Br)c1	9.0%	0.2%	-108.4*	.
CC1CCCN(C(=O)COc2ccc(Nc3ccccc3)cc2)C1 (stereo unspecified)	11.1%	.	.	.
COc1ccc(CCNC(=O)Cc2cc(=O)[nH]c(=O)[nH]2)cc1OC	?	12.7%	62.1	5.8
CN1CCN(c2ccc(NC(=O)c3cccs3)cc2)CC1	10.3%	.	.	.
Oc1ccc(-c2nc(-c3ccc(O)c(O)c3)cs2)cc1	4.9%[38.3 µM]	5.01µM*	-101.0*	-1.0
COc1ccc(-c2nnc(SCC(=O)Nc3sc4c(c3C#N)CCCC4)n2-c2ccccc2)cc1	14.5%	5.5%	-86.0*	-12.7
CC(=O)c1cccc(Nc2nc(-c3cccc([N+](=O)[O-])c3)cs2)c1	26.1%	-10.8%	-85.1*	15.0
COCCNC(=O)CSc1nc2nn(-c3ccccc3)c(=O)c-2c2n1CCCCC2	11.4%	.	.	.
COC(=O)c1cc(C(=O)OC)cc(N2C(=O)CC(NNC(=O)c3ccccc3Cl)C2=O)c1 (stereo unspecified)	-6.1%	-3.0%	-99.4*	.
CCCCN(CC)CCNC(=O)Cn1cnc2sc(C)c(S(=O)(=O)N3CCOCC3)c2c1=O	1.9%	-2.9%	-100.0*	-1.6
CCn1c(SCC(=O)c2ccc3c(c2)OCCO3)nnc1-c1ccco1	21.3%[38.3 µM]	0.0%	-85.7*	-8.8
CN(C)c1nc(Oc2ccc(C(=O)OCC(=O)Nc3ccccc3)cc2)nc(N(C)C)n1	24.6%[38.3 µM]	0.0%	21.2	18.9
CC(C)(C)c1ccc(O)c(CN(Cc2cc(C(C)(C)C)ccc2O)c2ccccc2)c1	7.4%	3.0%[11.4 µM]	.	.
CCc1c(C(=O)O)[nH]c2ccc(Br)cc12	10µM*	0.6%	-8.5	?
CCCCOc1ccc(/C=C/C(=O)OCC(=O)NC(=O)NCC(C)C)cc1OCC	-7.3%	5.9%	-112.3*	1.7
Cc1cc(=O)oc2cc(OCC(=O)OCc3nnc(-c4ccccc4)o3)ccc12	-2.2%	10.2%	-85.6*	-4.7
O=C(Cn1cc(S(=O)(=O)N2CCN(c3ccccc3F)CC2)c2ccccc2c1=O)NCCCN1CCCCCC1	-2.3%	.	.	.
O=C(O)C1C2C=CC(O2)C1C(=O)NCc1ccc(Cl)cc1 (stereo unspecified)	-4.6%	-0.4%	-130.7*	18.9
Cc1noc(C)c1CSc1ccccc1C(=O)N1CCN(c2ccccc2)CC1	21.8%	0.4%	-100.0*	13.6
CCOC(=O)c1sc(NC(=O)OC)c(C(=O)OC)c1C	8.3%	.	.	.
CCOC(=O)C1=C(C)NC(=O)NC1c1ccc(OC(=O)c2ccco2)cc1 (stereo unspecified)	2.7%	-1.8%	15.7	9.3
Cc1ccc(S(=O)(=O)NCCNC(=O)c2cc(OCC(F)(F)F)ccc2OCC(F)(F)F)cc1	11.2µM*	-7.0%	?	-8.6
CCCC1(c2ccccc2)NC(=O)N(CC(=O)Nc2sc(-c3ccccc3)cc2C(=O)OCC)C1=O (stereo unspecified)	2.82µM*	-5.3%	19.1	?
COC(=O)c1ccccc1NC(=O)CSc1n[nH]c(CC(C)C)n1	-6.6%[38.3 µM]	-3.2%	18.9	4.8
COc1ccccc1Cn1c(=S)[nH]c2cc(C(=O)NCCN3CCOCC3)ccc2c1=O	.	-23.6%	?	?
SMILES	IMPase Li cell	12-hLO inh	PNC inhibitor	IMPase cell inh
CCCc1nnc(-c2cc(OC)c(OC)c(OC)c2)o1	4.4%	-2.0%	-90.9*	.
O=c1c(-c2ccc(F)cc2)nc2cnc(N3CCOCC3)nc2n1Cc1ccc(F)cc1	5.7%	.	.	.
COC(=O)c1cc2oc(C)cc2n1CC(=O)Nc1cc(C)cc(C)c1	38.4%[38.3 µM]	0.6%	?	15.7
CC(C)[C@@H](CC(=O)N[C@@H]1CCCC[C@H]1C(=O)N[C@H](CC(=O)N[C@@H](CCC(=O)O)CC(=O)O)Cc1c[nH]c2ccccc12)NC(=O)C[C@H](Cc1c[nH]c2ccccc12)NC(=O)[C@@H]1CCCC[C@H]1N	12.2%	2.5%	.	.
Cc1ccc(NC2OC(CO)C(O)C(O)C2O)cc1 (stereo unspecified)	24.1%[38.3 µM]	-5.9%	?	-2.2
CC(C)OC(=O)c1nnn(-c2nonc2N)c1CN1CCc2ccccc2C1	-11.5%[38.3 µM]	-1.5%	2.0	2.6
O=C1CSC(c2cccs2)N1c1ccccc1 (stereo unspecified)	-7.2%[38.3 µM]	0.7%	9.0	3.1
O=C(NCCN1CCOCC1)C1CCN(S(=O)(=O)N2CCCCC2)CC1	-6.6%[38.3 µM]	1.2%	-4.9	2.7
O=C(c1ccc(Cl)cc1)N1CCC(O)(CSc2ccccc2)CC1	20.7%[38.3 µM]	1.9%	-91.2*	-12.3[1.84 µM]
Cc1nc2ccccn2c1C(=O)NC1CCCCC1	6.4%[38.3 µM]	-0.6%	-104.9*	-3.1
CCC(Cl)CC(Cl)C(Cl)C(Cl)C(Cl)C(C)Cl (stereo unspecified)	8.3%	-2.7%	.	.
Cc1ccc(S(=O)(=O)NNC(=O)c2ccncc2)cc1	-3.9%	1.1%	32.0	-11.1
COc1ccc(CCNC(=O)CSc2nc(N)c(C#N)c(-c3cccs3)c2C#N)cc1OC	28.2µM*	-3.7%	-13.5	1.3
O=C(c1ccco1)N(Cc1ccco1)c1ccc(O)cc1	2.8%[38.3 µM]	-3.8%	-95.9*	2.2
COc1ccccc1N1CCN(C(=O)c2c(-c3ccccc3Cl)noc2C)CC1	4.5%[38.3 µM]	1.3%	-20.1	?
O=C(Oc1ccc2[nH]cc(CCN3C(=O)c4ccccc4C3=O)c2c1)c1ccco1	3.0%[38.3 µM]	-14.2%	9.0	0.1
CCCCOn1c(C)c(C(C)=O)c2c3no[n+]([O-])c3ccc21	15.7%	.	.	.
Cc1ccc(Nc2nnns2)cc1C	3.1%[38.3 µM]	-7.9%	-81.7*	-8.3
CC(=O)NS(=O)(=O)c1ccc(NC(=O)c2cc(-c3ccc(C)cc3)nc3ccccc23)cc1	-1.1%	-6.5%	?	-15.0
O=C(N/N=C/c1ccsc1)c1cc(-c2ccncc2)nc2ccccc12	-7.7%	-4.3%	-113.8*	.
Cc1ccc(S(=O)(=O)c2cc3cc(Br)ccc3oc2=O)cc1	1.3%	0.1%	97.6	?
COc1cc(C2C(C#N)=C(N)Oc3cc(N)ccc32)cc(OC)c1OC (stereo unspecified)	0.4%	6.7%	-89.3*	2.7
Cc1ccc(OCCSCc2nnc(NC(=O)Nc3cccc(Cl)c3)s2)cc1	3.1%	-0.8%	?	.
COCCn1c(=O)c(-c2cccs2)nc2cnc(N3CCOCC3)nc21	11.2µM*	.	.	.
COc1cccc(/C=N/Nc2ncnc3scc(-c4ccccc4)c23)c1O	6.0%	-11.1%	-100.7*	.
CCC[C@H](Sc1nc(N)nc2nc[nH]c12)C(=O)O	4.7%	-1.3%[11.4 µM]	.	.
